Measured values taken from PubChem BioAssay AID540333 (Southern Research Specialized Biocontainment Screening …, 2011).
The campaign covered roughly 10,000 compounds. About 320 (3.2%) were called active. The full list was thinned out, with actives kept by preference. Unmarked numbers belong to inactive results. Cut-off read from the data, not from the text of the source: active = CPE inhibition mostly above about 9.1% (no sharp cut-off); inactive = mostly below about 7.2%.

Test: Dengue virus cytopathic effect inhibitors, cell-based, CPE readout, HTS (AID 540333)
Conditions: Dengue virus CPE inhibition in host cells, at 20 µM; hits give high values

Row | Structure (SMILES) | CPE inhibition
1 | Cc1ccc(-n2c(SCC(=O)N3CC(=O)Nc4ccccc43)nc3ccccc3c2=O)cc1 | 2.37%
2 | COC(=O)c1ccc(COc2cccc3c2CCN(Cc2cccc(C)c2)C3=O)o1 | 0.825%
3 | CC(/C=C/c1ccccc1F)=N\NC(=O)C(C)C | 1.25%
4 | Cc1ccc(NC(=O)OCCN2CCN(S(=O)(=O)c3ccc(C)cc3)CCC2=O)cc1 | 0.55%
5 | CCOc1cc(/C=C2\C(=O)N(CCc3ccc(OC)c(OC)c3)C(C)=C2C(=O)OC)ccc1O | 2.62%
6 | CC12CCC(C(=O)N(NC(=O)c3cccnc3)C1=O)C2(C)C (stereo not given) | 2.09%
7 | O=C(c1cnn(C(=O)COc2ccc(Cl)cc2)c1)c1ccccc1O | inactive
8 | CCn1nc(C(=O)Nc2nc3ccccc3[nH]2)c2ccccc2c1=O | 0.06%
9 | Cc1ccc(S(=O)(=O)NCCC(=O)Nc2ccc(C)c(Cl)c2)cc1C | 12.8% (active)
10 | CN(C(=O)CSc1nc(N)c2c3c(sc2n1)CSC(C)(C)C3)c1ccccc1 | 9.8%
11 | COc1ccccc1NC(=S)N1CCN(C/C=C/c2ccccc2)CC1 | 0.46%
12 | CC(C)(C)N1C(=O)[C@H]2[C@@H](c3ccc(Br)cc3)N3C(=O)N(c4cccc(Cl)c4)C(=O)[C@@]3(Cc3ccccc3)[C@H]2C1=O | 31.9% (active)
13 | Cc1ccc(NC(=S)NCC(C)C)cc1 | inactive
14 | CCN1C(=O)[C@H]2[C@@H](c3ccc(C)cc3)N3C(=O)N(c4ccc(OC)cc4)C(=O)[C@@]3(CC)[C@H]2C1=O | 0.62%
15 | O=C1CC(c2ccc(Cl)cc2)SC(N(c2ccccc2)c2ccccc2)=N1 (stereo not given) | 23.9% (active)
16 | COC(=O)c1ccc2nc(Nc3nc4ccc(F)cc4s3)sc2c1 | 1.64%
17 | CCc1ccc(OC(C)c2nnc(SCC(=O)Nc3ncccc3C)n2C)cc1 (stereo not given) | 0.355%
18 | COC(=O)c1cc([N+](=O)[O-])ccc1N1CCN(Cc2ccccc2)CC1 | 0.06%
19 | S=C(NCCN1CCOCC1)Nc1ccccc1Cl | inactive
20 | CC12CCC(C(=O)N(c3ccc(Cl)cc3)C1=O)C2(C)C (stereo not given) | inactive
21 | Cc1ccc(-c2nnc3ccc(SCC(=O)N4CCCc5ccccc54)nn23)cc1 | inactive
22 | CCOC(=O)c1c(C)[nH]c(C)c1C(=O)CSc1nc2ccccc2c(=O)n1-c1ccc(C)cc1 | inactive

Row | Structure (SMILES) | CPE inhibition
23 | O=C(NC(=S)NC1CCSC1=O)c1cccs1 (stereo not given) | 12.2% (active)
24 | COc1ccccc1OCCOCCOc1ccccc1Cl | inactive
25 | O=C(CSc1nnc(-c2ccncc2)o1)NCc1ccccc1Cl | inactive
26 | NS(=O)(=O)c1ccc(CCNC(=O)c2cc(-c3ccccc3)nc3ccccc23)cc1 | inactive
27 | CCn1c(C)cs/c1=N\C(=S)Nc1ccccc1C | 0.08%
28 | CCOc1ccc(Br)cc1CSC(=N)N | 13.3% (active)
29 | COc1ccc(Nc2nc(-c3cccc([N+](=O)[O-])c3)nc3ccccc23)c(OC)c1 | 0.465%
30 | Cc1ccc(-c2nc(N)sc2CC(=O)OCC(=O)NCC2CCCO2)cc1 (stereo not given) | inactive
31 | N#C/C(=C\c1ccc(Sc2ccccc2)o1)c1nc2ccccc2[nH]1 | 13% (active)
32 | O=C(Nc1cccc(Cl)c1)Nc1cc(S(=O)(=O)N2CCOCC2)ccc1N1CCCC1 | 8.49%
33 | CCOc1ccc(/C=C2\SC(N3CCc4ccccc4C3)=NC2=O)cc1 | 17.6% (active)
34 | Cc1cc(C)cc(NC(=O)C(c2ccccc2)N2CCCC2)c1 (stereo not given) | 0.92%
35 | O=C(O)c1cccc2c1C(=O)c1ccc(-c3ccc(F)cc3F)cc1S2(=O)=O | 1.88%
36 | COc1ccc(CC(=O)NNc2ncnc3c2cnn3-c2ccc(C)cc2)cc1OC | 2.76%
37 | CCOC(=O)c1cc(-c2ccccc2)sc1NC(=O)C(C)C | 0.57%
38 | COc1ccc(CCNC(=O)COC(=O)C2CCCCC2)cc1 | 0.035%
39 | O=S(=O)(c1ccc(-c2csc(Nc3ccc(Br)cc3)n2)cc1)N1CCCC1 | 5.89%
40 | Cc1ccc(NC(=O)C(c2ccc(Cl)cc2Cl)N2CCCC2)cc1 (stereo not given) | 11.5% (active)
41 | C/C(=N\NC(=O)c1ccccc1-n1cccc1)C1CC1 | 0.14%
42 | Cc1ccc(C)c(NC(=O)COc2cccc3c2CCN(Cc2ccccc2)C3=O)c1 | 0.435%
43 | CCCCSc1nnc(CNC(=O)C23CC4CC(CC(C4)C2)C3)n1Cc1ccccc1 | 8.5% (active)
44 | O=C(CSc1cccc[n+]1[O-])Nc1cc(S(=O)(=O)N2CCOCC2)ccc1Cl | inactive

Row | Structure (SMILES) | CPE inhibition
45 | CCCn1c(SCC(=O)N2N=C3/C(=C/c4ccc(OC)cc4)CCCC3C2c2ccc(OC)cc2)n[nH]c1=O (stereo not given) | 10.2% (active)
46 | N#Cc1ccc(C(=O)Nc2cc(S(=O)(=O)Nc3ccc(Cl)cc3)ccc2N2CCCCC2)cc1 | 7.53% (active)
47 | O=C(Nc1nc(-c2cccs2)cs1)C1=COCCO1 | inactive
48 | Cc1ccc(S(=O)(=O)c2c(C(=O)c3ccccc3)cnc3cc4c(cc23)OCCO4)cc1 | 13.2% (active)
49 | CC(CCc1ccccc1)NC(=O)Cc1ccccc1 (stereo not given) | inactive
50 | CC(C)(C)c1ccc(C(=O)N2CCC(=O)N(C(CO)Cc3ccccc3)CC2)cc1 (stereo not given) | inactive
51 | CCCCn1[nH]c(-c2ccccc2)cc1=O | inactive
52 | CC(=O)Nc1ccc(OCC(=O)NCCc2ccc(Cl)cc2)cc1 | inactive
53 | COc1ccc(NC(=O)CSc2ccccc2)cc1S(=O)(=O)N1CCCCC1 | inactive
54 | O=S(=O)(Nc1cccc2c1CCCC2)c1ccc(Cl)cc1 | 21.1% (active)
55 | NS(=O)(=O)c1ccc(NC(=S)N2CCN(c3cccc(Cl)c3)CC2)cc1 | 1.62%
56 | Cn1c2ccccc2c(=O)c2c(=O)n(-c3ccccc3)c(C3CCCCC3)nc21 | 9.13% (active)
57 | Cc1ccc(/C=N/n2c(C)cc(C)c(C#N)c2=O)o1 | 1.26%
58 | COc1cc(C(=O)NC(=S)N(CCc2ccccc2)CCc2ccccc2)cc(OC)c1OC | inactive
59 | COc1cccc(NC(=O)CCSc2ccc(C)cc2)c1 | inactive
60 | CCS(=O)(=O)c1nc(S(=O)(=O)c2ccc(Cl)cc2)c(N2CCc3ccccc3C2)s1 | 0.63%
61 | CNC(=S)Nc1cc(Cl)ccc1Oc1ccccc1 | 0.98%
62 | COC(=O)c1c(NC(=O)CN(c2ccccc2)S(C)(=O)=O)sc2c1CCCC2 | 18% (active)
63 | COc1ccc(N2CCN(CC(=O)Nc3sccc3C#N)CC2)cc1 | inactive
64 | COc1cc2c(cc1OC)CN(c1nc(CN3CCOCC3)nc3sc4c(c13)CCC(C)C4)CC2 (stereo not given) | inactive
65 | CCCOC(=O)c1ccc(NC(=O)c2cc(Cl)ccc2OC)cc1 | 0.345%
